# Assay results from PubChem BioAssay (NCATS).
# Inconclusive results are not listed. Values without a mark were called inactive. Calls of active or inactive are those of the source. Calls follow the shape of the dose curve; as a rule, active = well fitted inhibition curve with a large enough effect; inconclusive = small, poorly fitted or top-dose-only effect; inactive = no such curve, though single readings can be large or run the other way.
# Assay: Primary fluorescence-based thiol-reactive (MSTI) qHTS assay for identification of artifact compounds. (AID 1845221); also: nearly all actives have a fitted effect of over 65% in size
# Conditions: MSTI thiol-reactivity probe, 1 h; series mostly up to 53.8 µM; activity change, negative = thiol reactive: at the top concentration
# Method in brief: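 Compounds were incubated 1 h at room temperature in the dark with the MSTI probe (4 uM) in PBS pH 7.4, 2% DMSO. Signals were normalized between Acetyl-MSTI and MSTI.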
# Potency is read from the fitted curve at half-maximal effect.
Structure (SMILES),"activity change, negative = thiol reactive",Potency
CC1=CC(=O)[C@@H](O)[C@@]2(C)C1C[C@H]1OC(=O)[C@H](O)[C@@]3(O)[C@@H](C)[C@@H](O)[C@H](O)C2[C@@]13C (stereo partly drawn),9.14%,–
CN(Cc1cccc(-c2ccncc2)c1)C(=O)Oc1ccc(-c2ccc(C(N)=O)cc2)cc1,22.6%,–
CN(C(=O)C(c1ccccc1)c1ccccc1)[C@H](CN1CC[C@H](O)C1)c1ccccc1,5.78%,–
C/C=C(\C)C(=O)OC1CC2C(CC=C3CC(OC4CC(OC)C(OC5CC(OC)C(OC6CC(OC)C(OC7CC(OC)C(O)C(C)O7)C(C)O6)C(C)O5)C(C)O4)CCC32C)C2(O)CCC(C(C)=O)C12C (stereo not drawn),0.247% [at 11.5 µM],–
CN=C(NS(=O)(=O)c1ccc(Cl)cc1)N1C[C@H](c2ccccc2)C(c2ccc(Cl)cc2)=N1,32%,–
COC1CC(O[C@H]2CC[C@@]3(C)C(CCC4C3CC[C@]3(C)C(C5=CC(=O)OC5)CCC43O)C2)OC(C)C1OC1OC(COC2OC(CO)C(O)C(O)C2O)C(O)C(O)C1O (stereo partly drawn),0.284% [at 11.5 µM],–
Cc1c(N[C@@H](c2nnc(-c3ccc(C#N)cc3)o2)[C@H](C)O)ccc(C#N)c1Cl,279%,–
CC12CCC3C(C1)c1c(cc(O)c(C(=O)c4ccccc4)c1OC3(C)C)O2 (stereo not drawn),57.8%,–
C=C1C(=O)CC2OC2(C)CC2OC(=O)C(=C)C2C(O)C1OC(=O)/C(C)=C\C (stereo not drawn),-9.4%,–
CN1C(=O)[C@@H](Cc2c[nH]c3ccccc23)N=C(c2ccccc2F)c2ccccc21,13.4%,–
CCCCCCC1C(=O)O[C@H](C)[C@H](NC(=O)c2cccc(NC=O)c2O)C(=O)O[C@@H](C)[C@@H]1OC(=O)CC(C)C (stereo partly drawn),–,1.89 µM (active)
C=C(C)[C@@]12O[C@@H]1[C@@]1(C)C(=CC2=O)CC[C@@H](OC(C)=O)[C@@H]1C,47.7%,–
c1ccc([C@@H]2C[C@H]2NC2CCNCC2)cc1,13.1%,–
CC(C)[C@H]1OC(=O)[C@H](Cc2ccccc2)N(C)C(=O)[C@@H](C(C)C)OC(=O)[C@H](Cc2ccccc2)N(C)C(=O)[C@@H](C(C)C)OC(=O)[C@H](Cc2ccccc2)N(C)C1=O,55.6% [at 25.6 µM],–
CN(C)[C@@H]1C(=O)C(C(N)=O)=C(O)[C@@]2(O)C(=O)C3=C(O)c4c(O)ccc(Cl)c4[C@@](C)(O)C3C[C@@H]12 (stereo partly drawn),–,1.68 µM (active)
CC(=O)O[C@H]1C[C@]2(O)[C@@H]3CC[C@@H]4C[C@@H](O)CC[C@]4(C)[C@H]3CC[C@]2(C)[C@H]1c1ccc(=O)oc1,114%,–
CN1CCC2=C(C1)c1ccccc1Cc1ccccc12,6.38%,–

Structure (SMILES),"activity change, negative = thiol reactive",Potency
C=C(C)C(=O)O[C@H]1[C@@H]2[C@H](C)C(=O)O[C@@H]2C[C@@H](C)[C@@H]2C=CC(=O)[C@]21C,-11.3%,–
CCOc1ccc(Oc2ccc(OCc3cc(F)ccc3F)cc2)c(N)c1,–,8.44 µM (active)
CCN1C[C@]2(COC)CC[C@H](O)[C@@]34C5C[C@@H]6[C@@H](OC)C[C@@](OC(C)=O)(C5[C@@H]6OC(C)=O)[C@H]([C@H](OC)C23)[C@@H]14 (stereo partly drawn),27.3% [at 25.6 µM],–
CC(C)[C@H](NC(=O)c1nn(Cc2ccc(F)cc2)c2ccccc12)C(N)=O,43.9%,–
CCCN(CCC)[C@@H]1CCc2ccc3[nH]c(C#N)cc3c2C1,-13.6%,–
Cc1ccc2c(c1)[C@H]1CN(C)CC[C@H]1N2C(=O)CSc1nnnn1-c1ccc(Cl)cc1,23.4%,–
C[C@]12CC[C@H](O)C[C@@H]1CC[C@@H]1[C@@H]2CC[C@]2(C)C(=O)CC[C@@H]12,41.2%,–
CC(=O)OC[C@]12[C@H](OC(C)=O)C(=O)[C@@H]3[C@@H](O)[C@@]14O[C@@]3(C)COC(=O)c1cccnc1[C@@H](C)[C@H](C)C(=O)O[C@@H]([C@H](OC(C)=O)[C@@H]2OC(C)=O)[C@]4(C)O,36.3% [at 25.6 µM],–
C#C[C@]1(O)CC[C@H]2[C@@H]3CC[C@H]4Cc5nc6nc7ccccc7n6cc5C[C@]4(C)[C@H]3CC[C@@]21C,70.5%,–
CN1C(=O)N(c2ccc(C#N)c(C(F)(F)F)c2)C(=O)[C@@]1(CO)c1ccccc1,119%,–
CCCCCn1cc(C(=O)Oc2cccc3cccnc23)c2ccccc21,88.7%,–
COc1cc(O)c2c(c1)CCC[C@@H](O)[C@H](O)C(=O)/C=C\C[C@H](C)OC2=O,35.6%,–
C[C@]12CC[C@H](O)C[C@@H]1CC[C@@H]1[C@@H]2CC[C@]2(C)[C@@H](C3=CC(=O)OC3)CC[C@]12O,83%,–
C[C@]12CC[C@H](O)C[C@@]1(O)CC[C@@H]1[C@@H]2CC[C@]2(C)[C@@H](c3ccc(=O)oc3)CC[C@]12O,99.7%,–
CC1=CC2OC3CC(O)[C@](C)([C@@]2(C)C(O)C1=O)[C@]31CO1 (stereo partly drawn),-17.5%,–
CN1Cc2c(ccc3c2OCO3)[C@@H]2[C@H]1c1cc3c(cc1C[C@@H]2O)OCO3,18.9%,–
